# A selection: hits, their analogues and other compounds. The true share with any hit is near 3%.
# C8 TRAIL sens – viability loss with TRAIL in NB7+C8 cells, primary screen, TRAIL sensitizer project, cell-based, ATPlite luminescence; inhibition (viability loss, TRAIL sensitization), % at 10 µM; actives 1% (n = 360,000);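 active = compounds causing at least 50% loss of cell viability in the single-dose screen, relative to plate controls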
# SENP6 block – SENP6 protease inhibitors, primary screen, biochemical, luminescence, uHTS; Sentrin-specific protease 6 (Homo sapiens), Q9GZR1; Recombinant SENP6 catalytic domain, aminoluciferin luminescence; inhibition, % at 10 µM; actives 1.8% (n = 330,000); AID 2599, 2010;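 active = inhibition above about 50% at the single tested dose, limit read from the data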
# SENP7 inh – SENP7 protease inhibitors, primary screen, biochemical, luminescence, uHTS. Sentrin-specific protease 7 (Homo sapiens), Q9BQF6. recombinant SENP7, Z-RLRGG-aminoluciferin luminescence, 40 min. inhibition, % at 5 µM. actives 1.5% (n = 330,000). AID 434973, 2010;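 active = inhibition above about 50% at the single test dose, limit read from the data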
# Target sequence (Q9BQF6 706-1050 limits assumed): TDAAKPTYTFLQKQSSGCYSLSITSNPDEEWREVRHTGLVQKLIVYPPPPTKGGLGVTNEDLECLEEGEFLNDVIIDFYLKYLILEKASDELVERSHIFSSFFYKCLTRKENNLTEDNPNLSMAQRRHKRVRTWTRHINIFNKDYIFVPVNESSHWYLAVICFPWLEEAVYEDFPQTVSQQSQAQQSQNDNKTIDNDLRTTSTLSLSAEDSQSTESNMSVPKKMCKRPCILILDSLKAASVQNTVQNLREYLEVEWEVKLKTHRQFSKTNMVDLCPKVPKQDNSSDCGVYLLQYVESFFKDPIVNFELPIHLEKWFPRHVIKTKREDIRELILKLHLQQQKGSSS
# PPC-1+TRAIL kill – compounds killing PPC-1 cancer cells with TRAIL present, primary screen, TRAIL potentiator project, ATPLite luminescence, uHTS | cell killing (% activity), % at 4 µM or 5 µM | PPC-1 cells + TRAIL, ATPLite viability luminescence | actives 0.41% (n = 220,000);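 active = cell killing above 50% in the first pass at 4 µM, then a duplicate retest at 5 µM averaging 50% or more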
# SENP8 block-1 – human SENP8 protease inhibitors, primary screen, biochemical, fluorescence, Nedd8 protein substrate, uHTS; Sentrin-specific protease 8 (Homo sapiens), Q96LD8; recombinant SENP8; actives 0.64% (n = 360,000); inhibition, % at 20 µM; in the data active = inhibition mostly above about 40%, no sharp cut-off; inactive = mostly below about 27%
# Target sequence (Q96LD8 whole entry, looked up): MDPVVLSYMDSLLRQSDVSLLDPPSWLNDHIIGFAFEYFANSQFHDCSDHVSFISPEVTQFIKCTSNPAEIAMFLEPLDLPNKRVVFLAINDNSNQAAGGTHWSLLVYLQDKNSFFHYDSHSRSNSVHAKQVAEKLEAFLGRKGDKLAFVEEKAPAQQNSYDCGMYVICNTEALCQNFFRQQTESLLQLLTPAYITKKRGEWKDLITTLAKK
# SENP8 block-2 – SENP8 protease inhibitors, primary screen, biochemical, luminescence; Sentrin-specific protease 8 (Homo sapiens), Q96LD8; purified SENP8, Z-RLRGG-aminoluciferin cleavage; inhibition, % at 10 µM; actives 1.2% (n = 330,000); AID 2540, 2010; in the data active = inhibition above about 50%
# PPC-1 tox – cytotoxicity in PPC-1 cells, confirmation, cytotoxicity control for TRAIL apoptosis potentiator project, cell-based, ATP content luminescence; cytotoxicity, % at 5 µM; PPC-1 viability, ATPlite luminescence, overnight; actives 50% (n = 1,200); shares compounds with PPC-1+TRAIL kill; AID 1447, 2008;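 active = reconfirmed compounds whose average cytotoxicity reaches 50% or more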
# Numbers stand for hits; n = inactive; x = not tested or not shown.
SMILES,C8 TRAIL sens,SENP6 block,SENP7 inh,PPC-1+TRAIL kill,SENP8 block-1,SENP8 block-2,others
CCOC(=O)C1(CCCc2ccccc2)CCN(C2CCC2)CC1,n,n,n,n,n,n,
CCCC1(CCC)C(=O)NC(=Nc2ccccc2)NC1=O,n,n,n,n,n,n,
Clc1ccc(C[n+]2c(-c3ccccc3)cc(-c3ccccc3)cc2-c2ccccc2)cc1,69,n,n,x,n,n,
COc1ccccc1N1CCN(Cc2ccccc2F)CC1,n,n,n,n,n,n,PPC-1 tox=n
C=C(CO)CC1CC(O)[C@]2(C)OC3CC4OC5C[C@]6(C)O[C@]7(C)CCC8OC9C[C@]%10(C)OC%11C(C)=CC(=O)OC%11CC%10OC9C[C@@H](C)C8OC7CC6O[C@]5(C)C/C=C\C4OC3CC2O1 (stereo partly drawn),n,n,n,n,n,n,
C[CH2][Hg][S]c1ccccc1C(=O)O,62,n,n,x,n,n,
Cc1ccc(N2C(=O)/C(=C/c3ccc(CN(CCC#N)S(C)(=O)=O)o3)C(=O)NC2=S)cc1,n,n,n,n,n,n,
C=C1C(=O)O[C@@H]2C[C@@H](C)[C@@H]3C=CC(=O)[C@@]3(C)[C@@H](O)[C@H]12,77,n,n,60,n,n,PPC-1 tox=57
CCOP(=O)(CCP(=O)(OCC)OCC)OCC.C[CH2][Sn]([Cl])([Cl])[CH2]C,n,x,x,x,n,x,
CCOC(=O)[C@]12Cc3cc(C)ccc3[C@H]1N(CCC(=O)OC)C(=O)c1cc(OC)ccc12,n,x,x,x,n,x,
c1ccc2c(N3CCNCC3)nsc2c1,n,n,n,n,n,n,
Cc1cc(C)n(-c2ccc(NN=C(C#N)C#N)cc2)n1,n,92,90,n,n,90,
CC1=CC2/C=C(\C)CCC(O)C(O)/C=C/C(=O)C23C(=O)NC(CC(C)C)C3C1C (stereo not drawn),91,n,n,n,n,n,
CC(C)(C)C(=O)N1Cc2ccccc2-n2nncc2C1,n,x,x,x,n,x,
C=C(C=O)CC1CC(O)[C@]2(C)OC3CC4OC5C[C@]6(C)O[C@]7(C)CCC8OC9C[C@]%10(C)OC%11C(C)=CC(=O)OC%11CC%10OC9C[C@@H](C)C8OC7CC6O[C@]5(C)CC5OC5C4OC3CC2O1 (stereo partly drawn),96,n,n,80,n,n,PPC-1 tox=78
Cc1cccc(N=Cc2c(O)n(C)c(=O)n(C)c2=O)c1,n,n,n,x,n,n,
CCNc1nc(Cl)nc(NC(C)C)n1,n,n,n,n,n,n,
C[C@@H]1C[C@@H]([C@H](O)CC2CC(=O)NC(=O)C2)C(=O)[C@@H](C)C1,n,n,n,x,n,n,
N#CCC(=O)NN1Cc2ccccc2C1=N,n,n,n,n,n,n,
CC(=O)c1ccc2c(c1)C1C(Cl)C(Sc3ccccc3[N+](=O)[O-])CC1C(C(=O)O)N2 (stereo not drawn),n,x,x,n,78,x,
c1ccc(CN2COC3CCCCCC32)cc1 (stereo not drawn),n,x,x,x,n,x,
Cc1cccc(C)c1-n1nnnc1C(CCc1ccccc1)N1CCC(n2c(=O)[nH]c3ccccc32)CC1 (stereo not drawn),82,x,x,x,n,x,
NC(=S)c1cn(C2OC(CO)C(O)C2O)c2ncnc(N)c12 (stereo not drawn),67,x,x,55,n,x,PPC-1 tox=55
COC(=O)C(C)Oc1cc(C)cc2oc(=O)c3c(c12)CCCC3 (stereo not drawn),n,n,n,n,n,n,PPC-1 tox=n
CC[C@@]1(O)C(=O)OCc2c1cc1n(c2=O)Cc2cc3ccccc3nc2-1,x,x,x,n,x,x,
SMILES,C8 TRAIL sens,SENP6 block,SENP7 inh,PPC-1+TRAIL kill,SENP8 block-1,SENP8 block-2,others
CC(C)c1ccc(NC(=O)CSc2nnc(OC(=O)N(C)C)n2C2CC2)cc1,n,n,n,x,n,n,
Clc1cccc(N2Cc3ccccc3-n3nncc3C2)c1,n,x,x,x,n,x,
COc1ccccc1N1C(=O)NC(=O)/C(=C/c2ccc([N+](=O)[O-])s2)C1=O,x,n,n,n,x,n,
N#CC(C#N)=NNc1ccc(-n2ccc(C(F)(F)F)n2)cc1,n,n,n,n,n,n,
C#CC(CC)(CC)NC(=O)Nc1ccc(OCC)cc1,n,n,n,n,n,n,
CC(C)C1CN1CC(O)Cn1ccnc1[N+](=O)[O-] (stereo not drawn),n,x,x,x,n,x,
COc1cccc(N2C(=O)NC(=O)/C(=C/c3ccc([N+](=O)[O-])s3)C2=O)c1,n,n,n,n,48,n,
CC(=O)OC1(C)CC(C)C(=O)C(C(O)CC2CC(=O)NC(=O)C2)C1 (stereo not drawn),74,x,x,x,n,x,
CCC1(OC(=O)CN)C(=O)OCc2c1cc1n(c2=O)Cc2cc3ccccc3nc2-1 (stereo not drawn),n,x,x,n,n,x,PPC-1 tox=n
COc1ccc(N2C(=O)NC(=O)/C(=C/c3ccc([N+](=O)[O-])s3)C2=O)cc1,n,n,n,n,69,n,
CC1=C(N2CC2)C(=O)C(CO)=C(N2CC2)C1=O,77,x,x,x,63,x,
CCC(c1nnnn1Cc1ccccc1)N1CCC(n2c(=O)[nH]c3ccccc32)CC1 (stereo not drawn),n,x,x,x,n,x,
O=C1C=CC(=O)C2C1C1(Cl)C(Cl)=C(Cl)C2(Cl)C1(Cl)Cl (stereo not drawn),n,x,x,x,n,x,
CC(C)OP(=O)(OC(C)C)C(O)c1ccccc1F (stereo not drawn),n,n,n,n,n,n,
CCOC(=O)[C@]12Cc3cc(OC)ccc3[C@H]1N(C1CCCCC1)C(=O)c1cc(OC)ccc12,76,x,x,x,n,x,
OCC1CO1 (stereo not drawn),n,n,n,x,n,n,
COc1ccc(N2C(=O)NC(=O)/C(=C\c3ccc([N+](=O)[O-])s3)C2=O)cc1,n,n,n,n,44,n,
CCOC(=O)[C@]12Cc3cc(C)ccc3[C@H]1N(C1CCCCC1)C(=O)c1cc(OC)ccc12,96,x,x,x,n,x,
C/C1=C\[C@@H](C)C/C=C/[C@H]2[C@@H]3O[C@]3(C)[C@@H](C)[C@H]3[C@H](Cc4c[nH]c5ccccc45)NC(=O)[C@]32C(=O)/C=C/C(=O)[C@@H]1O,n,n,n,n,n,n,
COC1CC(OC2CCC3(C)C(CCC4C3CCC3(C)C(C5=CC(=O)OC5)C(OC(C)=O)CC43O)C2)OC(C)C1OC1OC(COC2OC(CO)C(O)C(O)C2O)C(O)C(O)C1O (stereo not drawn),x,x,x,n,x,x,PPC-1 tox=56
CCCC1(CCC)C(=O)NC(=NCc2ccccc2)NC1=O,77,n,n,n,n,n,

# High-throughput results (PubChem BioAssay)
